Source: PubChem BioAssay (several laboratories)
The list is not random: actives were taken first. Their share in the collection is about 1%.
V-ATPase pH = regulators of yeast V-ATPase proton pumping, primary screen, pHLuorin cytosolic pH fluorescence. S. cerevisiae. response, % at 10 µM. hit rate 0.37% among 350,000; in the data active = response mostly above about 7.3%, no sharp cut-off; inactive = mostly below about 5.4%; note: actives read high
Yeast superoxide = reduction of superoxide in aged yeast, primary screen, HTS | S. cerevisiae aged cells, superoxide DHE fluorescence; active compounds read low | superoxide response (% of plate mean), % at 10 µM | hit rate 0.18% among 330,000 | AID 2690, 2010;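 active = superoxide response under a set limit, about three screen SD below normal, cut at about 65% in these data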;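 note: yeast aged for seven days with compound at 30 °C before DHE staining; 100% = average MFI of all compound-treated wells on the plate with controls excluded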
Fh CTSL1 inh = Fasciola hepatica cathepsin L1 inhibitors, primary screen, counter-screen for PFM18AAP inhibitor project, biochemical, QFRET, fluorogenic peptide substrate. recombinant F. hepatica cathepsin L1, Z-Leu-Arg-MCA fluorescence. inhibition, % at 5.96 µM. AID 1906, 2009. hit rate 0.49% among 300,000;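 active = inhibition above the mean of all tested compounds plus 3 SD, set per screening campaign, cut at about 17% in these data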;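 note: 0% = plate median of test compound wells and 100% = 1 µM Z-Phe-Ala-diazomethylketone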
hiPSC survival = enhancers of single-cell hiPSC survival, primary screen, ATPlite luminescence; 100% = ROCK inhibitor wells, 0% = DMSO; survival enhancement, % at 20 µM; hit rate 0.044% among 360,000; in the data active = survival enhancement above about 18%;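 note: cells exposed to compounds for 16 hours before the ATP read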
V-ATPase pH SP = yeast V-ATPase proton pumping modulators, confirmation, S. cerevisiae, pH-sensitive GFP, second cherry-pick; shares compounds with V-ATPase pH; response, % at 10 µM; AID 602197, 2012; hit rate 2% among 980; S. cerevisiae pHLuorin cytosolic pH, V-ATPase proton transport; in the data active = response above about 24%;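 note: plate controls were vehicle wells for no effect and positive control wells for full effect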
An asterisk follows results filed as active; · = no result shown.

SMILES	V-ATPase pH	Yeast superoxide	Fh CTSL1 inh	hiPSC survival	V-ATPase pH SP
Nc1ccc(C(=O)OCc2csc(-c3ccccc3)n2)cc1[N+](=O)[O-]	10.0*	90.8	0.1	6.2	-6.6
CCOC(=O)Cn1c(=O)c(-c2ccccc2N)nc2ccccc21	-3.1	89.4	2.8	0.1	0.1
COc1ccc(C/C(C)=N/NC(=O)c2ccc(Cl)cc2)cc1	104.7*	97.2	2.0	0.2	-1.6
CCCN(C(=O)CSc1nnc2ccccn12)C1CCS(=O)(=O)C1 (stereo not given)	-0.8	80.9	·	0.2	·
Cc1cccc(C)c1OCc1cn(CC(=O)c2ccc(O)cc2)nn1	-4.1	·	·	-0.7	·
CCOC(=O)C(=O)c1cn(C2OCC(OC(C)=O)C(OC(C)=O)C2OC(C)=O)c2ccccc12 (stereo not given)	13.9*	103.7	4.8	-1.9	-5.7
CCOC(=O)c1c(C)c(-c2ccccc2)n(CC(=O)NCCCN(CC)CC)c1C	14.8*	94.0	-2.9	-1.1	0.0
O=C1C=C(NCc2ccc(Cl)cc2Cl)C2(CCCCC2)O1	10.2*	84.5	2.1	0.6	3.7
COc1ccc(S(=O)(=O)NCCc2cn3nc(C)c(C)nc3n2)cc1	2.3	95.8	3.7	-0.1	·
Cn1nc(C(=O)N2CCN(c3ccc(Cl)cc3)CC2)c2c1-c1ccccc1S(=O)(=O)C2	8.6*	116.9	6.4	0.1	-6.2
Cc1ccc(NC(=O)CCC(=O)NNC(=O)c2ccccc2)c(C)c1	0.4	94.2	7.0	0.7	·
COc1ccc(NC(=O)N2CC(C)OC(C)C2)cc1OC (stereo not given)	-4.1	85.6	-0.2	-1.8	·
Cc1ccc2nc3n(c2c1)CCCN3	-1.1	·	-0.9	0.8	·
NS(=O)(=O)c1cccc(NC(=O)CSc2nnc(-c3ccccc3)o2)c1	-8.6	103.9	·	8.1	0.0
COc1cccc(NC(=O)CN(C)S(=O)(=O)c2ccc3c(c2)NC(=O)CS3)c1	11.7	93.3	4.8	-0.6	3.5
COC(=O)/C(=N/Nc1ccc(C)cc1)N1CCCc2ccccc21	1.5	62.7*	0.7	1.8	·
COc1cccc(/C=c2\s/c(=C/C(=O)c3ccc(C)cc3)[nH]c2=O)c1OC	8.0*	90.0	6.9	2.7	-54.4
COc1ccc(C(=O)COC(=O)/C=C/c2ccccc2[N+](=O)[O-])cc1	13.7*	95.6	·	-1.7	-0.4
CCOc1ccccc1-n1c(SCC(=O)N(C(C)C)C(C)C)nnc1-c1cccnc1	18.2*	101.0	3.2	-3.1	-5.1
Cc1ccc(Nc2cc(=O)oc3ccccc23)c(C)c1	-3.4	115.4	-1.3	1.4	·
CCOC(=O)CC1C(=O)NCCN1S(=O)(=O)c1ccccc1Cl (stereo not given)	-3.3	98.3	5.1	0.0	·
COc1ccc(NC(=O)CCNC(=O)Cn2ccc3ccccc3c2=O)cc1Cl	-0.8	94.3	-4.0	-0.5	·
C=CCN(c1ccccc1)S(=O)(=O)c1cccc(C(=O)Nc2nnc(SCC)s2)c1	11.3*	102.2	-3.8	4.8	-0.9
CN(CC(=O)Nc1cccc(F)c1)CC(=O)N1CCCCC1	-2.9	116.4	·	-0.5	·
O=C(CCC1CCN(C(=O)CC2=CCCCC2)CC1)NCc1ccc(F)cc1	7.1*	·	·	3.0	1.0
SMILES	V-ATPase pH	Yeast superoxide	Fh CTSL1 inh	hiPSC survival	V-ATPase pH SP
O=C(C[C@@H]1C/C=C/CC[C@H](Cc2ccc(F)cc2)C(=O)OCCNC1=O)N[C@H](CO)Cc1ccccc1	0.0	97.2	·	-0.3	·
Cc1cccc(NC(=O)COC(=O)c2ccc(C)c(S(=O)(=O)N3CCCCC3)c2)c1	-2.8	145.8	·	7.2	·
COC(=O)CN(c1ccccc1F)S(=O)(=O)c1ccc(C)cc1	3.7	105.7	-0.4	-0.5	·
COCCOC(=O)c1c(NC(=O)CNCc2ccco2)sc(C(N)=O)c1C	10.3*	108.2	0.6	0.9	-1.8
C=CCN1C(=O)/C(=C/N(C)C)S/C1=N\S(=O)(=O)c1cccs1	·	·	·	-0.4	·
CCC(C)c1ccc(O)c(NC(=S)NC(=O)c2cccs2)c1 (stereo not given)	-2.6	·	·	-2.0	·
COc1cc(OC)c(C(=O)OCC(=O)Nc2nnc(-c3ccccc3)o2)cc1OC	12.5*	113.4	·	-0.2	2.5
O=C(CCCC(=O)N(c1ccc(F)cc1)C(C(=O)NC1CCCC1)c1ccc(O)cc1)Nc1ccccn1 (stereo not given)	11.3*	101.9	-2.7	-0.2	1.2
Cc1cc(=O)n2nc(N3CCCC(C(=O)NCc4ccccc4)C3)sc2n1 (stereo not given)	2.2	74.2	-1.2	-3.0	·
O=C(c1ccc(Cl)cc1)[C@@H]1[C@@H]2C(=O)N(c3ccccc3)C(=O)[C@@H]2C2c3ccccc3C=NN21 (stereo not given in full)	10.3*	83.2	1.8	0.8	-1.9
CC(C)C[C@@H](CO)N1CCN(CC(C)C)CCC1=O	0.6	94.6	-4.1	-1.6	·
O=C(COC(=O)c1ccccc1)Nc1cc(S(=O)(=O)N2CCCCCC2)ccc1Cl	-3.5	105.7	·	-0.6	·
O=C1CCC/C(=N\NC(=O)c2ccc(NS(=O)(=O)c3ccc(Br)cc3)cc2)C1	13.6*	88.6	3.6	1.0	-1.5
CCC1S/C(=N/N=C/c2ccco2)N(Cc2ccccc2)C1=O (stereo not given)	60.0*	80.7	2.6	2.8	1.6
CCCc1c(C(=O)N/N=C/c2ccoc2)nnn1-c1nonc1N	-2.3	·	·	-2.8	·
C=CCOC(=O)C1=C[C@@H](c2ccc(Br)cc2)C[C@@H](OCc2ccc(CO)cc2)O1	-10.5	·	3.6	-1.2	·
N#Cc1c(NC(=O)Cn2nc(C(F)(F)F)c3c2CCCC3)sc2c1CCC2	10.2*	87.9	-4.0	6.5	14.1
O=C(CN1CCc2ccccc2C1)Nc1ccccc1N1CCCCCC1	16.4*	81.8	4.7	-0.9	-0.6
COc1ccc(N(CC(=O)NCCC2=CCCCC2)S(=O)(=O)c2ccccc2)cc1OC	14.3*	103.7	-1.8	5.7	-1.1
Cc1cc(C)c2cccc(N)c2n1	31.1*	110.7	0.3	1.3	0.4
CCCCN(CCCC)CCNC(=O)CN1C(=O)CSc2ccc(S(=O)(=O)N3CCOCC3)cc21	1.5	87.1	-6.2	-0.3	·
COc1ccc(/C=C/C(=O)c2ccc(O)cc2)cc1	9.3*	87.3	0.7	-3.4	5.0
CC(C)=C1C2CCC1C(C(=O)Nc1cc(C)cc(C)c1)C2C(=O)O (stereo not given)	0.0	110.7	-2.3	1.2	·
O=[N+]([O-])c1c(NCc2ccccc2)cc(N2CCc3ccccc3C2)c2nonc12	5.8*	89.7	-1.0	0.9	2.1
Cc1cc(C)c[n+](-c2[nH]c(=O)sc2/C=N/NC([S-])=Nc2ccccc2)c1	2.9	93.2	7.2	-0.4	·
O=C(CN1C(=O)NC2(CCCC2)C1=O)Nc1ccccc1N1CCCC1	-0.6	93.0	4.2	0.4	·
CSc1ccccc1C(=O)NCc1ccc(C)cc1	-1.9	103.8	-0.5	0.2	·
CN(C)c1ccc(S(=O)(=O)NCC(=O)NCc2ccccc2)cc1[N+](=O)[O-]	0.0	97.8	1.6	0.2	·
